In all, about 69,000 compounds went through this assay and about 8,600 (12%) showed an effect of 50% or more. This is one part of a sample in which strong results are shown more often than they occur.
Each molecule was assayed on Plasmodium berghei (assay: Screen against P. berghei liver stage (PbLuc), transformed with Luciferase, at 10uM). Settings: tested at 10 uM.
Format: functional, HepG2
Work on CN(Cc1cncnc1)[C@@H]1CN(C(=O)c2ccco2)[C@@H]2CCCO[C@H]12 yielded an INHIBITION of 26.7%.
For Cn1cc(N2CC3(CCN(Cc4ccccc4)CC3)OCC2=O)cn1, the INHIBITION was 14.1%.
O=C(c1cc2cc(F)ccc2[nH]1)N1CCC(Nc2cccnn2)CC1 gave an INHIBITION of 22.3%.
For COc1cc2nc(C)n(CC(=O)NCC(C)C)c(=O)c2cc1OC, the INHIBITION was 21.5%.
Work on CCc1cnc(NCC2OCCc3ccccc32)nc1 (stereo unspecified) yielded an INHIBITION of 44.3%.
CNS(=O)(=O)c1ccc(CNC(=O)C2CCCN(C)C2)cc1 (stereo unspecified) showed an INHIBITION of -34.8%.
With Cc1nc(Nc2ncccn2)cc(C2CCCN2C)n1 (stereo unspecified) the INHIBITION was 0.301%.
Molecule c1cncc(OCCNC2Cc3ccccc3C2)c1 has an INHIBITION of 39.7%.
CNC(=O)Cc1ccc(-n2ccnc2-c2cccc(C(=O)O)c2)cc1 showed an INHIBITION of 15.6%.
CCN1CC(C(=O)N2CCN(CCn3cccc3)CC2)CCC1=O (stereo unspecified) showed an INHIBITION of 6.69%.
In the case of Cc1noc(-c2ccc(Oc3cccc(CN4CCCC4)c3F)nc2)n1, the INHIBITION is reported as 35%.
CC(=O)N1CCC(c2nn(C)c3nccnc23)C1 (stereo unspecified) gave an INHIBITION of -2.11%.
Cn1ccc(C(=O)N2CCC3(CC2)CC(Nc2cnccn2)CO3)n1 (stereo unspecified) showed an INHIBITION of -4.26%.
Fc1cnc(N2CCCn3c(nnc3Cn3cccc3)C2)nc1 was tested, and the INHIBITION was -23.4%.
For CCc1ncncc1C(=O)NCCNc1ncnc2sccc12, the INHIBITION was 41.3%.
Cn1nc(C(=O)N2CCCCC2c2nc3cc(F)ccc3[nH]2)ccc1=O (stereo unspecified) showed an INHIBITION of 11.8%.
OCCCNc1cccc(COC2CCCCC2)c1 showed an INHIBITION of 17.5%.
c1cc(CN2CCN3C[C@H](Oc4cncnc4)C[C@H]3C2)ccn1 gave an INHIBITION of -11.3%.
O=C(c1c[nH]c(=O)[nH]1)N1CCCC2(CCC(=O)N(C3CCCC3)C2)C1 (stereo unspecified) showed an INHIBITION of 37.7%.
With Cc1nc(C(C)(C)NC(=O)Nc2ccc(C#N)cc2)no1 the INHIBITION was 79.2%.
O=C(Cc1c[nH]c(=O)[nH]c1=O)N1CCC2(CCC(=O)N(C3CC3)C2)CC1 gave an INHIBITION of 58.2%.
Work on Fc1ccc2[nH]c(C3CCCN3CCc3ccccn3)nc2c1 (stereo unspecified) yielded an INHIBITION of 21.8%.
O=C(Cc1cccnc1)N1C[C@H]2CC[C@@H](C1)N(Cc1ccccc1)C2=O showed an INHIBITION of 40.4%.
Cc1ccc(-n2nc3n(c2=O)CCN(C(=O)c2ccc(Cl)cc2)C3)cc1 was tested, and the INHIBITION was 15.9%.
Molecule Cc1ccncc1C(=O)N1C[C@@H]2CN(c3ncccn3)C[C@]2(C(=O)O)C1 has an INHIBITION of 7.65%.
CCc1cc(C(=O)N2CCCC2c2nc(O)cc(CC)n2)on1 (stereo unspecified) was tested, and the INHIBITION was 1.11%.
With CCN(C)C[C@@H]1CN(S(=O)(=O)c2ccc(OC)cc2)C[C@@H]1CO the INHIBITION was 39.4%.
Molecule CCOCC1CN(CCN(C)C)Cc2cnn(CC3CCCC3)c21 (stereo unspecified) has an INHIBITION of 41.2%.
COc1cc(F)ccc1-c1cc(CO)ccn1 gave an INHIBITION of 37.7%.
With O=C(c1ccc2c(c1)CCCC2)N1CCCC(n2cncn2)C1 (stereo unspecified) the INHIBITION was 19.6%.
With CC(=O)Nc1ccc(SCC(O)COCc2ccccc2)cc1 (stereo unspecified) the INHIBITION was 16.6%.
CCc1oc2ccc(NS(C)(=O)=O)cc2c1C(=O)OC showed an INHIBITION of 12.8%.
For CN(CCn1nc2ccccn2c1=O)CC(=O)N1CCCC1, the INHIBITION was 18.2%.
COCc1cc(NCCc2ccc(OC)cc2)n2nccc2n1 was tested, and the INHIBITION was 32.2%.
Work on CCn1cc(S(=O)(=O)N2CCCCCC2c2cc(C)no2)cn1 (stereo unspecified) yielded an INHIBITION of -7.66%.
Cc1nc(C(=O)N2CCCC2c2c(C)nn(C)c2C)cs1 (stereo unspecified) gave an INHIBITION of 13.3%.
With Cc1cc(CN2CC[C@H]3C[C@@H](c4nc(C5CC5)cs4)O[C@@H]3C2)no1 the INHIBITION was 68.4%.
With CN(Cc1cccc(C#N)c1)C(=O)C1CC(c2cccc(F)c2)=NO1 (stereo unspecified) the INHIBITION was 8.38%.
For CC(=O)N(C)Cc1ccccc1NCc1c(C)cccc1C, the INHIBITION was 50.2%.
Cc1nc(CN2CCN(C)C(=O)C23CCN(C(C)C)CC3)cs1 gave an INHIBITION of 32.5%.
Work on CCCc1nc(C)c(C(=O)NCCN2CCOCC2)s1 yielded an INHIBITION of -65.3%.
Work on COCC(=O)N[C@@H]1CN(Cc2c[nH]nc2-c2cccs2)C[C@H]1O yielded an INHIBITION of 6.54%.
In the case of CC(C)c1n[nH]c(C2CN(C(=O)c3csnn3)CCO2)n1 (stereo unspecified), the INHIBITION is reported as 52.7%.
COc1ccc(COCC(=O)N2CCCC(n3cncn3)C2)cc1 (stereo unspecified) gave an INHIBITION of -9.76%.
With O=C([C@@H]1C[C@@H]2CCN(c3cccc(F)c3)C[C@H]2O1)N1CCCC1 the INHIBITION was 42.1%.
In the case of NC(=O)CN1CCN(C(=O)c2cc(Cl)cc3cccnc23)CC1, the INHIBITION is reported as 13.4%.
For O=C(O)[C@@H]1CN(C(=O)c2ccc(F)c(F)c2)C[C@H]1c1cccc(F)c1, the INHIBITION was 65.7%.
Cn1cccc1CN1CCC2(CC1)CCN(C(=O)c1cnccn1)CC2 gave an INHIBITION of 39.5%.
CCc1n[nH]c(C2CN(C(=O)c3cnn(CC)c3)CCO2)n1 (stereo unspecified) showed an INHIBITION of -8.11%.
With COc1ccc(CN2CC[C@H]3O[C@@H](C(=O)NCC4CC4)CC[C@H]32)cc1 the INHIBITION was 53%.
In the case of O=C(NCCc1nnc2n1CCC2)NCC1(c2cccc(F)c2)CC1, the INHIBITION is reported as -36.3%.
CCc1n[nH]c(C2CN(CCCS(C)(=O)=O)CCO2)n1 (stereo unspecified) gave an INHIBITION of 9.14%.
Clc1cccc(-n2cnnn2)c1N1CCOCC1 gave an INHIBITION of 1.86%.
For Cc1nn(C)cc1CN1CCCC(n2c(=O)oc3ccc(Cl)cc32)C1 (stereo unspecified), the INHIBITION was 36%.
With O=C(NCc1ccc(C(=O)O)o1)c1ccc(F)cc1 the INHIBITION was 51.1%.
For CC(O)CN1CCN(CCOCC(F)(F)F)CC1 (stereo unspecified), the INHIBITION was -21.2%.
For Cc1ccc(N2CCC3(CC2)COCCN(c2nccs2)C3)nn1, the INHIBITION was 6.72%.
CCNc1cc2c(nn1)CCN(C(=O)Cc1ccc(C)nc1)C2 gave an INHIBITION of -42.1%.
With Cn1nccc1-c1ncc2c(c1C(=O)O)CCN(Cc1cccnc1)C2 the INHIBITION was 13.7%.
In the case of O=C(CCCn1ccnc1)N1CCC2(CC1)[C@H](O)C[C@@H]2OCCO, the INHIBITION is reported as 18%.
c1ccc(OCCNC2CCCN(Cc3noc(C4CC4)n3)C2)cc1 (stereo unspecified) showed an INHIBITION of -52.5%.
Work on CCOC(=O)CNC(=O)NCc1cccn1Cc1ccccc1C yielded an INHIBITION of -21.3%.
Cc1ccc(O)c(CNCC(C)c2nc3ccccc3o2)n1 (stereo unspecified) gave an INHIBITION of 43.1%.
With O=C1NC2(CCN(Cc3cccs3)CC2)CC1c1ccncc1 (stereo unspecified) the INHIBITION was 59.1%.
CC(NC(=O)CCC(C)(C)C)C(=O)Nc1ccc(-n2cncn2)cc1 (stereo unspecified) gave an INHIBITION of 50%.
COCCN1CC(=O)c2sc(NC(C)C)nc2C1 was tested, and the INHIBITION was 39.7%.
Work on CS(=O)(=O)N1CCCCC12CCN(c1nncs1)CC2 yielded an INHIBITION of 55.5%.
In the case of CSc1ccc(-n2nnc(C(=O)O)c2-c2ccccn2)cc1, the INHIBITION is reported as 36.2%.
With CSC1(CNC(=O)N(C)Cc2ccc(C)s2)CCOCC1 the INHIBITION was 57.3%.
Cc1cc(Cc2ccccc2C)cc(C2CCCNC2)n1 (stereo unspecified) showed an INHIBITION of -11.4%.
O=c1c(S(=O)(=O)N2CCCC2)cccn1Cc1ccc(F)cc1Cl was tested, and the INHIBITION was 24.2%.
In the case of COc1ccccc1CC(=O)NC1CCCc2cn[nH]c21 (stereo unspecified), the INHIBITION is reported as 8.31%.
CCOC(=O)N1CCC(OC)c2ccccc2N(C)C(=O)C1 (stereo unspecified) gave an INHIBITION of 46.4%.
CCNc1ncc(C(=O)NC(c2ccccc2)c2ccco2)cn1 (stereo unspecified) showed an INHIBITION of 33.4%.
Cc1nnc(C(C)NCC2(c3ccc(Cl)cc3)CCOCC2)o1 (stereo unspecified) showed an INHIBITION of 11.8%.
Molecule CCCOc1ccc(C(=O)N2CC[C@@H]3CC[C@H](C2)N3)cc1Cl has an INHIBITION of -4.4%.
In the case of Cc1cc(NCCc2nnc(N)s2)nc(-c2ccccc2)n1, the INHIBITION is reported as -13.3%.
Molecule CCC1CN(C(=O)c2ccc(=O)[nH]n2)CCC(=O)N1Cc1ccccc1 (stereo unspecified) has an INHIBITION of 25%.
In the case of CCN1C[C@H]2C3(CCN(C(C)=O)CC3)CC[C@@]2(C(=O)N(C)C)C1, the INHIBITION is reported as 36.7%.
CC(=O)N(Cc1noc(C)n1)C1CCN(CC(=O)N(C)C2CC2)C1 (stereo unspecified) gave an INHIBITION of 7.3%.
Molecule COCC1(Nc2nc(C)nc3c2cnn3C)CCCC1 has an INHIBITION of 81.6%.
With O=C1C(NCc2ccc3c(c2)CCO3)CCN1Cc1ccccc1 (stereo unspecified) the INHIBITION was 6.88%.
With Cc1noc(C)c1CN(C)c1ncnc2ccccc12 the INHIBITION was 35.6%.
CN1CCN(Cc2cnc3n2CCN(C(=O)c2ccoc2)C3)CC1 gave an INHIBITION of 59%.
Cc1nn(C)c(C)c1C1SCC(=O)Nc2c1c(O)nn2C(C)C (stereo unspecified) gave an INHIBITION of 52.5%.
Cc1cccc(=O)n1CCCNc1nc(N(C)C)nc2c1CCNCC2 gave an INHIBITION of 7.93%.
Molecule Cc1sc2ccccc2c1S(=O)(=O)NCCNC(=O)C(C)C has an INHIBITION of -35%.
For Cc1cncc(C2CCCN(C(=O)c3c[nH]c(=O)[nH]c3=O)C2)n1 (stereo unspecified), the INHIBITION was 11%.
Molecule CC(C)c1nc(CN2CCN(CC(O)c3ccccc3)CC2)no1 (stereo unspecified) has an INHIBITION of 21.5%.
Cc1nn(C)c(N(C)C)c1CNCc1ccc2c(c1)OCO2 gave an INHIBITION of 11.4%.
CC(C)c1csc(C2CCCN(C(=O)c3ccc[nH]3)C2)n1 (stereo unspecified) gave an INHIBITION of 59.1%.
Molecule O=C1CSc2ccccc2N1Cc1noc(C2CCCO2)n1 (stereo unspecified) has an INHIBITION of 7.6%.
Work on O=C(N1CCCO1)[C@@]12CCO[C@@H]1CCN(Cc1ccccc1)C2 yielded an INHIBITION of -10.4%.
Work on Cc1ccc([C@]2(O)CC[C@H]3CN(Cc4cccc(Cl)c4Cl)C[C@H]32)nc1 yielded an INHIBITION of 62%.
For Cc1noc(C)c1CN1C[C@H](OCC2CC2)[C@H]2OCCC[C@H]21, the INHIBITION was -1.64%.
COC(=O)c1ccc(C2SC(C)=Nc3c2c(=O)[nH]n3C2CCCC2)cc1 (stereo unspecified) showed an INHIBITION of 76.3%.
CCn1cc(C(=O)n2nc(C)cc2C)c(S(=O)(=O)N2CCCCC2)n1 gave an INHIBITION of 29.7%.
In the case of Cc1nocc1C(=O)N1CCOC2(COCCN(C(C)C)C2)C1 (stereo unspecified), the INHIBITION is reported as 20.6%.
Molecule O=C(NCc1ccco1)N1CCCCC1c1nc(C2CC2)no1 (stereo unspecified) has an INHIBITION of 16%.
CCCc1ccc(S(=O)(=O)NC(=O)CCC2CCCO2)cc1 (stereo unspecified) showed an INHIBITION of 4.71%.
CC(C)n1cc(C(=O)NCCCc2csc(N)n2)cn1 showed an INHIBITION of 69.1%.
In the case of O=C(Cc1ccsc1)N1C[C@@H]2OCCN(c3cnccn3)[C@@H]2C1, the INHIBITION is reported as 52.3%.
O=C(CCCc1cccs1)N1CCC(N2CCNC2=O)CC1 gave an INHIBITION of 70.8%.
For Cc1nccn1C1CCCN(C(=O)c2cccc(Cn3ccnc3)c2)C1 (stereo unspecified), the INHIBITION was -6.14%.
For CC(C)(C)n1nnnc1CN(Cc1ccccc1)Cc1ccc(Cl)cc1, the INHIBITION was 81.4%.
Molecule CC(C)NC(=O)CC1COC2(CCN(Cc3ccsc3)CC2)C1 (stereo unspecified) has an INHIBITION of 13.7%.
